Source: PubChem BioAssay
Only some compounds are listed: those with a hit (about 7.3% of all), similar ones and a draw of the others.
NPC1 promoter act – activates the NPC1 promoter; Huh7 NPC1 promoter luciferase reporter, 24 h; Potency, µM (series often up to 9.22 µM), hits mostly activators; 320,000 compounds, 2.4% hits; AID 485313; further: nearly all actives have a fitted effect of over 60% in size
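Huh7 cells stably carrying NPC1 promoter–luciferase, plated in Opti-MEM with 10% FBS for 2 h, were exposed to compound in DMSO for 24 h at 37 °C; luciferase reagent was added for 10 min and luminescence read.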
Rab9 prom act – activates the Rab9 promoter | Huh7 Rab9 promoter-luciferase reporter, luminescence, 24 h | Potency, µM (doses to about 9.22 µM), hits mostly activators | 320,000 compounds, 2.8% hits | AID 485297; further: nearly all actives have a fitted effect of over 60% in size
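Measured in stably transfected Huh7 cells bearing a Rab9 promoter–luciferase construct: 24 h compound treatment at 37 °C, followed by luminescence detection.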
FLuc modulator – inhibits or activates purified firefly luciferase, miR-21 counter-screen | P08659 | Potency, µM (doses to about 57.5 µM), most hits filed as inhibitors | purified FLuc, Km substrates, luminescence inhibition | AID 588342 | 360,000 compounds, 6.9% hits; further: nearly all actives have a fitted effect of over 55% in size
Target sequence (P08659 whole entry, looked up): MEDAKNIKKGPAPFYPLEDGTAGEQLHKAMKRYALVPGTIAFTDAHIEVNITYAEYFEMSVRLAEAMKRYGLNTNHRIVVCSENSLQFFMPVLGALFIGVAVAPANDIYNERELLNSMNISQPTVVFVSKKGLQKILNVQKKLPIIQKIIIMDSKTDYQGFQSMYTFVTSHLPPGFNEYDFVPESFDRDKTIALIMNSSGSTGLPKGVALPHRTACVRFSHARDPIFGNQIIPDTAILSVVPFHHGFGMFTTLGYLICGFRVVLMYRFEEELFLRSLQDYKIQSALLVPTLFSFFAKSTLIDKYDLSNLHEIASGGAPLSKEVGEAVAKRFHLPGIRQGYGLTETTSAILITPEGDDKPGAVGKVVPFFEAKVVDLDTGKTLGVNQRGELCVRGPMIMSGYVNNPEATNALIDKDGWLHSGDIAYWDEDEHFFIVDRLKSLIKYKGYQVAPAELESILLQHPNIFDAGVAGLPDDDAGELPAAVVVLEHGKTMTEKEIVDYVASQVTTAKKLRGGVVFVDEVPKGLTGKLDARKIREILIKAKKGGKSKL
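Biochemical qHTS of compounds, final roughly 60 µM downward over six points, against 10 nM purified firefly luciferase using Km concentrations of substrates (10 uM D-luciferin, 10 uM ATP) in Tris acetate pH 7.5 buffer; luminescence output.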
ELG1 genotoxic – induces genotoxicity in HEK293T cells with luciferase-tagged ELG1 | HEK293T ELG1-luciferase reporter, luminescence, 16 h | Potency, µM (titrated, usually from 46 µM), usual class: activators | 330,000 compounds, 1.3% hits | AID 504466; further: nearly all actives have a fitted effect of over 60% in size
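Screening used a luciferase reporter fused to human ELG1 in HEK293T cells. Luminescence was read on a CCD plate imager after 16 hr exposure and 30 min ONE-Glo incubation.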
SMN2 splice up – enhancers of SMN2 splice variant expression; 210,000 compounds, 2.8% hits; HEK293 SMN2-luciferase splicing reporter, luminescence, 30-36 h; Potency, µM (highest dose often 46.1 µM), hits mostly activators; AID 1458; further: nearly all actives have a fitted effect of over 55% in size
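HEK293 cells carry an SMN2 […]–luciferase reporter in which exon 7 inclusion puts luciferase in frame. Cells were plated 10-12 h before compound addition, then incubated 30-36 h at 37C. ONE-Glo luminescence was read; sodium butyrate at 4.5 mM final served as control.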
Luc counter – blocks Kinase-Glo luciferase, a counter-screen artifact; Q27757; Kinase-Glo luciferase, ATP luminescence, 8 min; Potency, µM (titrated, usually from 38.3 µM), actives largely listed as inhibitors; 200,000 compounds, 0.28% hits; further: nearly all actives have a fitted effect of over 60% in size
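Light output from Kinase-Glo luciferase with luciferin and 10 uM ATP in 50 mM imidazole pH 7.2, KCl, MgCl2, Tween 20, BSA; compound pin-delivered, 8-min ambient incubation, then luminescence read.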
A number is an active result; i = inactive; ? = inconclusive; nt = not tested or not shown; [ ] = dose if it differs, or a comment. The call rests on the fitted dose curve; in most records, active means well fitted curve in the direction sought with a large enough effect; inconclusive means small, poorly fitted or top-dose-only effect, or another doubt; inactive means no such curve, though single readings can be large; an effect the other way counts as inactive or inconclusive.

SMILES	NPC1 promoter act	Rab9 prom act	FLuc modulator	ELG1 genotoxic	SMN2 splice up	Luc counter
O=C(c1cc2cc(Br)ccc2o1)N1CCOCC1	i	?	21µM	i	nt	i
N=C1S/C(=C\c2ccc(-c3ccccc3C(=O)O)o2)C(=O)N1c1ccc2c(c1)OCO2	i	i	9.5µM	i	nt	nt
C=CCNC(=O)C1CC(=O)N(c2ccc(OCC(=O)Nc3ccccc3)cc2)C1 (stereo unspecified)	2.82µM	3.55µM	12µM	?	12.6µM	i
CC(=O)c1ccc(Nc2nc(C)cc(C)n2)cc1	?	?	26.9µM	?	nt	nt
C/C(=N/Nc1nc(-c2ccccc2)cc(-c2ccc(F)cc2)n1)c1cccc(N)c1	i	i	9.5µM	i	i	i
Cc1cc(N2CCOCC2)nc2ccc(NC(=O)CCC(=O)N3CCN(c4ccc(F)cc4)CC3)cc12	i	?	19µM	i	nt	nt
Cc1ccc(C(=O)Oc2ccc3ccc(=O)oc3c2)cc1	i	i	2.4µM	i	nt	nt
Cc1csc(NC(=O)c2ccc(COc3ccccc3)o2)n1	1µM	?	16.9µM	i	nt	nt
CCc1cc(=O)oc2cc(OCc3ccc(C(=O)O)o3)ccc12	?	?	26.9µM	i	nt	nt
Cc1cc(NS(=O)(=O)c2ccc(NC(=S)NC(=O)c3ccc(C(C)(C)C)cc3)cc2)no1	i	i	10.7µM	i	i	i
CCOC(=O)c1ccc(OCC2c3cc(OC)c(OC)cc3CCN2C(=O)Cc2ccc(OC)c(OC)c2)cc1 (stereo unspecified)	nt	nt	i	nt	nt	nt
Cc1ccc(C)c(NC(=O)CSc2cn(CC(=O)N3CCCCC3)c3ccccc23)c1	nt	nt	i	nt	nt	nt
CC(=O)c1ccc(N2CCN(C(=O)c3cc4cc5cc(C)ccc5nc4s3)CC2)cc1	nt	nt	i	nt	nt	nt
COc1ccc(Cn2c(=O)c3oc4ccccc4c3n(CC(=O)Nc3c(C)cccc3C)c2=O)cc1	nt	nt	i	nt	nt	nt
O=C(CC(=O)N/N=C\c1ccccc1[N+](=O)[O-])NCCc1ccccc1	i	i	i	i	nt	nt
CC1CCN(C2=NC(=O)/C(=C/c3cn(-c4ccccc4)nc3-c3cccc(S(=O)(=O)N(C)C)c3)S2)CC1	i	?	2.7µM	i	i	i
O=C(OCC(=O)N1CCc2ccccc21)c1ccccc1[N+](=O)[O-]	0.79µM	0.63µM	0.15µM	?	nt	nt
Cc1ccc(S(=O)(=O)N(C)C)cc1NC(=O)COC(=O)/C=C/c1cnc2ccccc2n1	i	i	17µM	i	i	i
CCc1ccc(-c2cc(-c3n[nH]c(=S)n3CC)c3ccccc3n2)cc1	i	i	1.2µM	i	?	i
COc1ccc(N(C(=O)c2ccc(OC)c(OC)c2)S(=O)(=O)c2ccc(Cl)cc2)cc1	nt	nt	i	nt	i	nt
Cc1ccc(-n2cc(CNCCN3CCOC3=O)c(-c3ccc(F)cc3)n2)cc1	i	i	7.6µM	i	nt	i
Cc1ccc2c(CC(=O)N3CCc4ccccc43)coc2c1	3.5µM	4µM	4.3µM	?	14µM	i
Cc1cc(NC(=O)COC(=O)C2CC2)ccc1Br	i	i	8.49µM	i	nt	nt
CC1CCN(S(=O)(=O)c2ccc3c(ccc(=O)n3CC(=O)NCc3ccccc3)c2)CC1	nt	nt	i	nt	nt	nt
CCN1C(=O)/C(=C/N2CCc3ccccc3C2)SC1=S	?	?	24µM	i	nt	nt
SMILES	NPC1 promoter act	Rab9 prom act	FLuc modulator	ELG1 genotoxic	SMN2 splice up	Luc counter
Cc1cccc(OCc2ccc(-c3nc(C#N)c(NCc4cccnc4)o3)o2)c1	nt	nt	i	nt	nt	nt
CCn1cc(C(=O)NCCCOC(C)C)c(=O)c2cc(S(=O)(=O)N3CCc4ccccc4C3)ccc21	nt	nt	i	nt	i	nt
Oc1ccc(/C=N/n2c(-c3ccco3)csc2=Nc2cccnc2)c(O)c1	i	i	?	i	i	i
Cc1ccn2cc(CSc3ccccc3)nc2c1	1.3µM	1.4µM	4.8µM	3.7µM	13µM	i
O=C(CC(C(=O)O)c1cccc(Cl)c1)c1ccccc1 (stereo unspecified)	i	i	i	i	nt	nt
Cn1c(NNC(=O)CCC2CCCCC2)cc(=O)n(C)c1=O	i	i	i	i	i	i
CCCSCCCNC(=O)CN1C(=O)COc2ccc(S(=O)(=O)N3CCC(C)CC3)cc21	nt	nt	i	nt	i	nt
CCc1noc(C)c1C(=O)Nc1nc2ccc(F)cc2s1	?	?	17µM	i	nt	nt
Clc1ccc(Cn2c(/C=C/c3ccco3)nc3ccccc32)cc1	?	3.5µM	11µM	i	i	i
O=C(Nc1c(C(=O)N2CCN(c3ccc(F)cc3)CC2)oc2ccccc12)c1c(F)cccc1F	nt	nt	i	nt	nt	nt
CCN(CC)C(=S)SCC(=O)c1c(C)[nH]c2ccccc12	i	i	?	i	?	i
NNC(=O)c1cc2cc(Oc3ccccc3)ccc2[nH]1	i	i	i	i	nt	nt
O=C(COc1ccc2ccc(=O)oc2c1)Nc1nccs1	2.2µM	2.8µM	15µM	?	nt	nt
Cc1ccc(NC(=O)CSc2cn(CC(=O)N3CCOCC3)c3ccccc23)cc1Cl	nt	nt	i	nt	nt	nt
Cc1ccc2cc(NC(=O)Cc3ccccc3)ccc2n1	1.4µM	2µM	3.4µM	?	nt	nt
COc1ccccc1C1=NC(c2ccc(F)cc2)N=C1C (stereo unspecified)	i	?	?	i	i	i
CC(C)=N[C@H](C(=O)O)C(C)(C)S	nt	nt	nt	nt	i[9.22 µM]	i[7.66 µM]
Cc1ccc(-c2cc(C(=O)NCc3ccco3)c3ccccc3n2)s1	i	i	12µM	i	i	i
Cc1cc(N=Nc2c(O)c3ccccc3[nH]c2=O)ccc1N=Nc1ccc(C(=O)N(C)C)cc1	?	?	?	i	nt	nt
CC1(C)Cc2c(sc(NC(=O)c3ccc4ncsc4c3)c2C(N)=O)C(C)(C)N1	?	?	?	16.4µM	?	i
CCOc1ccc(NC(=O)c2ccc(CNc3c(N4CCCC4)c(=O)c3=O)cc2)cc1	i	i	13µM	i	nt	nt
O=C(COC(=O)c1ccccc1)NCCC1=CCCCC1	i	i	15µM	i	i	i
COc1cccc(COC(=O)Nc2ccccc2F)c1	1.1µM	2µM	11µM	4.1µM	nt	nt
Cc1cc(/C=C(/C#N)C(=O)Nc2ccccc2)c(C)n1-c1cccnc1	?	4µM	1.5µM	i	i	i
Cc1cccc(/C(N)=N/OC(=O)c2ccncc2)c1	1.12µM	3.98µM	8.49µM	?	nt	nt
SMILES	NPC1 promoter act	Rab9 prom act	FLuc modulator	ELG1 genotoxic	SMN2 splice up	Luc counter
COc1ccccc1-c1noc(CSc2nnc(Cc3ccccc3)n2-c2ccc(C)c(C)c2)n1	nt	nt	i	nt	i	nt
Cc1cc(C)n2nc(CCc3ccccc3)nc2n1	i	i	i	i	i	i
O=[N+]([O-])c1ccc(S(=O)(=O)Nc2ccc(-c3ccc(N4CCOCC4)nn3)cc2)cc1	i	i	27µM	i	nt	nt
Cc1ccc(SCc2nc(-c3ccc(C(=O)Nc4cc(C)ccc4C)cc3)oc2C)cc1	nt	nt	i	nt	nt	nt
CCc1cccc(NC(=O)CCc2c(C)nc3c(-c4ccccc4)c(C)nn3c2C)c1	nt	nt	?	nt	i	nt
Cc1ccc(C(=O)n2c(=S)nc3ccccn32)cc1	0.79µM	0.63µM	0.12µM	?	2µM	?
